This is an account of results in PubChem BioAssay (NCI).

About 79,000 compounds went through this panel and 15% of them were active in at least one assay; those are over-represented in the sample as a whole. Values without a mark were called inactive. The source made the active and inactive calls. No stated cut-off is given here; in the data, active means growth inhibition above about 70%; inactive means the rest.

Experiment [1] can be described thus: NCI Yeast Anticancer Drug Screen. Data for the rad50 strain (AID 155).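 Further: 0% = growth of vehicle-only cultures of the same strain.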 As to conditions: S. cerevisiae rad50 strain growth inhibition; at 50.0 µM; active compounds read high. The essentials:
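Inhibition values express reduced yeast growth in compound-treated cultures relative to vehicle-treated controls.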

Experiment [2] in a line: NCI Yeast Anticancer Drug Screen. Data for the mec2-1 strain (AID 157). As to conditions: S. cerevisiae mec2-1 strain, at 50.0 µM, active compounds read high. The essentials:
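Cells of the genetically defined mec2-1 yeast strain are incubated with test compound. Inhibition of growth is calculated against vehicle-treated controls.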

Experiment [3] can be described thus: NCI Yeast Anticancer Drug Screen. Data for the sgs1 mgt1 strain (AID 161).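 Further: 0% = growth of cultures given vehicle only.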 The settings on record: S. cerevisiae sgs1 mgt1 strain, at 50.0 µM, active compounds read high. In outline: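 Inhibition of yeast growth, normalised to vehicle-treated controls, is reported for a strain bearing genetic alterations in DNA damage repair.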
Experiment [4] is described as follows: NCI Yeast Anticancer Drug Screen. Data for the cln2 rad14 strain (AID 165).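 Further: 0% = growth equal to vehicle treated cultures.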 As to conditions: S. cerevisiae cln2 rad14 strain, at 50.0 µM, active compounds read high. The essentials: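 The screen exposed genetically defined yeast (cln2 rad14) to test compounds and scored growth inhibition relative to vehicle-treated controls.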
A short description of experiment [5]: NCI Yeast Anticancer Drug Screen. Data for the bub3 strain (AID 167). The settings on record: S. cerevisiae bub3 mutant strain, at 50.0 µM, active compounds read high. In outline: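 Steps: expose the mutant yeast strain to compound; grow alongside vehicle-treated cultures; measure growth; express inhibition against the vehicle cultures.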
The nature of experiment [6]: NCI Yeast Anticancer Drug Screen. Data for the mlh1 rad18 strain (AID 175). The settings on record: S. cerevisiae mlh1 rad18 strain growth inhibition; at 50.0 µM; active compounds read high. The essentials:
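Compound-treated yeast growth, normalised to vehicle controls. Strain bears defined DNA repair mutations.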

Take `NC(=S)n1nc(-c2ccccc2)c(N=Nc2cccc([N+](=O)[O-])c2)c1-c1ccccc1`: the growth inhibition was 32.9% in experiment [1]; 7.5% in experiment [2]; 31.1% in experiment [3]; 19.6% in experiment [4]; 0.1% in experiment [5]; 10.8% in experiment [6].

On to `CC(=O)OCCOC(=O)Nc1ccccc1`, for which the growth inhibition was 0.05% in experiment [1]; -14.5% in experiment [2]; -13.9% in experiment [3]; -22.2% in experiment [4]; -2.55% in experiment [5]; -4.85% in experiment [6].

Consider `CC1=C(/C=C/C(C)=C/C=C/C(C)=C/C=C/C=C(C)/C=C/C=C(\C)C=O)C(C)(C)CCC1`, for which the growth inhibition in experiment [1] is -18.2%; in experiment [2] it was 4.85%; in experiment [3] it was -9.4%; in experiment [4] it was -1.4%; in experiment [5], 4.75%; in experiment [6], 0.8%.

For the compound `c1ccc(C2(c3ccccc3)SC2(c2ccccc2)c2ccccc2)cc1`, the growth inhibition in experiment [1] was -13.9%; in experiment [2], -7.75%; in experiment [3], -11.1%; in experiment [4], -24.1%; in experiment [5] it was 2.15%; in experiment [6], -6.65%.

Regarding `Brc1c(CCc2ccc3ccccc3c2Br)ccc2ccccc12`, the growth inhibition in experiment [1] was 0.1%; in experiment [2], 10.2%; in experiment [3], 13.2%; in experiment [4], -6.75%; in experiment [5], -2.8%; in experiment [6] it was 19.6%.

Regarding `Cc1cc2c(=O)c3ccc(Cl)cc3[nH]c2c(C(N)=O)c1C`, the growth inhibition in experiment [1] was 22.2%; in experiment [2] it was 7.4%; in experiment [3], 14.5%; in experiment [4], 26.3%; in experiment [5], 6.6%; in experiment [6], 13.3%.

As to `O=C1CCC2=C3C4CCCC5OC6CC(=O)CCC6=C(C6CCCC(OC2C1)C36)C54` (stereo not given), the growth inhibition is 5.5% in experiment [1]; -2.15% in experiment [2]; 6.55% in experiment [3]; 11.2% in experiment [4]; 25.6% in experiment [5]; 17.4% in experiment [6].

Consider `CCSCC1C(=O)C23C(O)C1CCC2C12COC3(O)C(O)C1C(C)(C)CCC2O` (stereo not given), for which the growth inhibition in experiment [1] is 16.6%; in experiment [2] it was 18.4%; in experiment [3], 7.45%; in experiment [4] it was 10.9%; in experiment [5] it was 2.4%; in experiment [6], 7.05%.

Consider `N#CC(C(N)=O)C(CC(=O)c1ccccc1)c1ccccc1` (stereo not given), for which the growth inhibition in experiment [1] was -7.65%; in experiment [2], -3.1%; in experiment [3] it was 13.3%; in experiment [4], 15.9%; in experiment [5], 19.2%; in experiment [6], -2.05%.

For `[O-]/[N+]1=[N+](\[O-])c2ccccc2COCc2ccccc21`, the growth inhibition in experiment [1] is -5.2%; in experiment [2], -12.3%; in experiment [3], -12.4%; in experiment [4] it was -44.5%; in experiment [5], -8.1%; in experiment [6], -14.2%.

With `COc1ccc(-c2oc3cc(OC)ccc3c(=O)c2O)cc1`, the growth inhibition in experiment [1] is 22.5%; in experiment [2], 25.4%; in experiment [3] it was 8.1%; in experiment [4], -3.5%; in experiment [5], -5.1%; in experiment [6], 8.25%.

On to `NC(=S)NCCN1CCOCC1`, for which the growth inhibition in experiment [1] is -8.85%; in experiment [2] it was -5.95%; in experiment [3], -1.9%; in experiment [4], -15.7%; in experiment [5], 2.25%; in experiment [6] it was 10%.

For the compound `CCCCCCCCN(CCCCCCCC)CC(O)c1ccc2c(c1)Sc1ccccc1O2` (stereo not given), the growth inhibition in experiment [1] was 96.7% (active); in experiment [2], 98.2% (active); in experiment [3] it was 97.5% (active); in experiment [4], 97.1% (active); in experiment [5] it was 97.1% (active); in experiment [6], 98% (active).

Take `CCCCNCC(=O)Nc1ccc(C(=O)OC(C)C)cc1`: the growth inhibition in experiment [1] was -1.9%; in experiment [2] it was -18.1%; in experiment [3], -5.95%; in experiment [4], -35.3%; in experiment [5] it was 10.8%; in experiment [6] it was -1.75%.

Regarding `CCCCCCCCC[N+]12CC[N+](CCCCCCCCC)(CC1)CC2`, the growth inhibition is 8.2% in experiment [1]; 15.2% in experiment [2]; -4.9% in experiment [3]; 2.15% in experiment [4]; 8.8% in experiment [5]; 5.25% in experiment [6].

As to `CSc1ccc(C)c(/C=N/Nc2ccc([N+](=O)[O-])cc2[N+](=O)[O-])c1`, the growth inhibition is 7.05% in experiment [1]; 26.9% in experiment [2]; 18.4% in experiment [3]; -13.6% in experiment [4]; 0.5% in experiment [5]; 3.25% in experiment [6].

`COc1ccc(NC(=O)C(=O)Cc2nc3ccc(C(=O)c4ccccc4)cc3[nH]c2=O)c([N+](=O)[O-])c1`: the growth inhibition in experiment [1] is 36%; in experiment [2], 2.65%; in experiment [3], 12.7%; in experiment [4], 19.1%; in experiment [5], 11.8%; in experiment [6] it was 22.6%.

As for `CCCC(Sc1nc(N)nc2nc[nH]c12)C(=O)O` (stereo not given), the growth inhibition in experiment [1] is -18.7%; in experiment [2], -10.2%; in experiment [3], -26.3%; in experiment [4], -24.3%; in experiment [5], -29%; in experiment [6], 4.9%.

Turning to `COc1ccc(-c2cc(=O)c3cccc(CC(=O)O)c3o2)cc1OC`, the growth inhibition in experiment [1] is 99.2% (active); in experiment [2], 99.2% (active); in experiment [3], 97.5% (active); in experiment [4], 98.8% (active); in experiment [5], 99.3% (active); in experiment [6], 99.2% (active).

For the compound `CCN(CC)c1ccc(N=C2C=C(C(=O)Nc3ccccc3OC)C(=O)c3ccccc32)c(C)c1`, the growth inhibition was -24.6% in experiment [1]; -28.6% in experiment [2]; -12.7% in experiment [3]; 5.25% in experiment [4]; -2.6% in experiment [5]; -16.5% in experiment [6].
